The values that follow come from PubChem BioAssay (NCATS).

Molecules are shown by their SMILES. Active and inactive are the calls of the source. The call rests on the fitted dose curve.
Potency means the concentration at half of the fitted maximal effect.

Sequence of Catechol O-methyltransferase (Homo sapiens) (P21964 whole entry, looked up): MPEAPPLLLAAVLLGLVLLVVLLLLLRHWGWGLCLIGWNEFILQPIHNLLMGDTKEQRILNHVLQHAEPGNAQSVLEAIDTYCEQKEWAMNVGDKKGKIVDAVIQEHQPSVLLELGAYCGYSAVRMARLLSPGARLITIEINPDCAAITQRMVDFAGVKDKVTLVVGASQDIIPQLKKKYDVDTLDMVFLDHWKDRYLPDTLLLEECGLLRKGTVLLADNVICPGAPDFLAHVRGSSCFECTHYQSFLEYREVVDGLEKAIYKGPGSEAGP
Sequence of Phenylethanolamine N-methyltransferase (Homo sapiens) (P11086 whole entry, looked up): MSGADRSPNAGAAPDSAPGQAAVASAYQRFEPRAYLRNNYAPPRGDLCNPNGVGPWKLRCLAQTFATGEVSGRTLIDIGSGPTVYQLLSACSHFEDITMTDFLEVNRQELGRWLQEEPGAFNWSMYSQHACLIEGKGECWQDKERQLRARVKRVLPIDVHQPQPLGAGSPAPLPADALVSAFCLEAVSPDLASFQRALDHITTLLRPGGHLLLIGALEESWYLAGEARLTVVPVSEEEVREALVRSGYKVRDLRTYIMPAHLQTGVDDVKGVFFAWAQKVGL

The first test has as its target Catechol O-methyltransferase (Homo sapiens) (UniProt P21964). Kind of test: Confirmatory Screen for Target Class Profiling of Small Molecule Inhibitors of Methyltransferases (AID 1745852). On activity change, negative = inhibition: on the % scale 0 is the no-effect control and ±100 the full control effect. The following applies: MTase-Glo luminescence, SAH detection, recombinant enzyme; measured here: COMT max response; stronger effect = lower value.
For `O=C(COCC(=O)N1CCN(C(c2ccccc2)c2ccccc2)CC1)Nc1ccc(Cl)cc1C(=O)O`, the activity was -5.29%.

Consider `CC(=O)NC(Cc1c[nH]c2ccccc(=O)c12)C(=O)O` (stereo not drawn), for which the activity is -73.7%.

Take `COc1ccc(CC(NC(C)=O)C(=O)O)cc1` (stereo not drawn): the activity was -71.7%.

Regarding `N#Cc1cccc(-c2c[nH]c3ncnc(N4CCOCC4)c23)c1`, the activity is -74.9%.

Turning to `O=C(O)CC1CCC(c2ccc(-c3ccc(Nc4ccc(C(F)(F)F)nc4)cn3)cc2)CC1` (stereo not drawn), the activity was -2.38%.

For the molecule `CC(C)N(CCCNC(=O)Nc1ccc(C(C)(C)C)cc1)C[C@H]1O[C@@H](n2ccc3c(N)ncnc32)[C@H](O)[C@@H]1O`, the activity is -14.9%.

Take `C/C(=C\CC/C(C)=C/CC[C@]1(C)CCc2cc(O)cc(C)c2O1)CC/C=C(\C)C(=O)O`: the activity is -20.5%.

In a further test the target is Guanidinoacetate N-methyltransferase (Homo sapiens) (UniProt Q14353). The description is as above. The following applies: MTase-Glo luminescence, SAH detection, recombinant enzyme; activity change, negative = inhibition: at 57.3 µM (top of the series) unless noted.
Consider `O=C(COCC(=O)N1CCN(C(c2ccccc2)c2ccccc2)CC1)Nc1ccc(Cl)cc1C(=O)O`, for which the activity change, negative = inhibition was -4.07%.

In the case of `CC(=O)NC(Cc1c[nH]c2ccccc(=O)c12)C(=O)O` (stereo not drawn), the activity change, negative = inhibition is 0%.

As for `COc1ccc(CC(NC(C)=O)C(=O)O)cc1` (stereo not drawn), the activity change, negative = inhibition amounted to 0%.

For the molecule `N#Cc1cccc(-c2c[nH]c3ncnc(N4CCOCC4)c23)c1`, the Potency is 24.1 µM (active).

For the molecule `O=C(O)CC1CCC(c2ccc(-c3ccc(Nc4ccc(C(F)(F)F)nc4)cn3)cc2)CC1` (stereo not drawn), the activity change, negative = inhibition turned out to be 0.046%.

For `CC(C)N(CCCNC(=O)Nc1ccc(C(C)(C)C)cc1)C[C@H]1O[C@@H](n2ccc3c(N)ncnc32)[C@H](O)[C@@H]1O`, the activity change, negative = inhibition was -7.92%.

Take `C/C(=C\CC/C(C)=C/CC[C@]1(C)CCc2cc(O)cc(C)c2O1)CC/C=C(\C)C(=O)O`: the activity change, negative = inhibition was 0% [at 29.8 µM].

The target of a further test is Nicotinamide N-methyltransferase (Homo sapiens) (UniProt P40261). The test is described as above. The following applies: MTase-Glo luminescence, SAH detection, recombinant enzyme; measured here: NNMT max response; stronger effect = lower value.
Sequence of Nicotinamide N-methyltransferase (Homo sapiens) (P40261 whole entry, looked up): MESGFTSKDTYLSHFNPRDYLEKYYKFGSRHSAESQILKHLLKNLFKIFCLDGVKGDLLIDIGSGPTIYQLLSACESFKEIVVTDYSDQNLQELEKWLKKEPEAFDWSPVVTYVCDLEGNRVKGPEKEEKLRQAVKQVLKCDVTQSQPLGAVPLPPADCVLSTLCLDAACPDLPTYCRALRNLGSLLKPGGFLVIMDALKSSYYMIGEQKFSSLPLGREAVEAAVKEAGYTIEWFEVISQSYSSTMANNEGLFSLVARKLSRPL
Turning to `O=C(COCC(=O)N1CCN(C(c2ccccc2)c2ccccc2)CC1)Nc1ccc(Cl)cc1C(=O)O`, the activity was -44.4%.

For `CC(=O)NC(Cc1c[nH]c2ccccc(=O)c12)C(=O)O` (stereo not drawn), the activity is 3.04%.

Regarding `COc1ccc(CC(NC(C)=O)C(=O)O)cc1` (stereo not drawn), the activity was 1.04%.

With `N#Cc1cccc(-c2c[nH]c3ncnc(N4CCOCC4)c23)c1`, the activity is -64.5%.

Consider `O=C(O)CC1CCC(c2ccc(-c3ccc(Nc4ccc(C(F)(F)F)nc4)cn3)cc2)CC1` (stereo not drawn), for which the activity was -13.8%.

Regarding `CC(C)N(CCCNC(=O)Nc1ccc(C(C)(C)C)cc1)C[C@H]1O[C@@H](n2ccc3c(N)ncnc32)[C@H](O)[C@@H]1O`, the activity was -18.1%.

Regarding `C/C(=C\CC/C(C)=C/CC[C@]1(C)CCc2cc(O)cc(C)c2O1)CC/C=C(\C)C(=O)O`, the activity was -14.3%.

Another test addresses Phenylethanolamine N-methyltransferase (Homo sapiens) (UniProt P11086). The description is as above. The following applies: MTase-Glo luminescence, SAH detection, recombinant enzyme; measured here: PNMT max response; stronger effect = lower value.
Take `O=C(COCC(=O)N1CCN(C(c2ccccc2)c2ccccc2)CC1)Nc1ccc(Cl)cc1C(=O)O`: the activity is -8.81%.

For the molecule `CC(=O)NC(Cc1c[nH]c2ccccc(=O)c12)C(=O)O` (stereo not drawn), the activity was -0.114%.

For `COc1ccc(CC(NC(C)=O)C(=O)O)cc1` (stereo not drawn), the activity is -0.971%.

As for `N#Cc1cccc(-c2c[nH]c3ncnc(N4CCOCC4)c23)c1`, the activity was -72.3%.

`O=C(O)CC1CCC(c2ccc(-c3ccc(Nc4ccc(C(F)(F)F)nc4)cn3)cc2)CC1` (stereo not drawn): the activity was -3.22%.

`CC(C)N(CCCNC(=O)Nc1ccc(C(C)(C)C)cc1)C[C@H]1O[C@@H](n2ccc3c(N)ncnc32)[C@H](O)[C@@H]1O`: the activity was -18.6%.

As to `C/C(=C\CC/C(C)=C/CC[C@]1(C)CCc2cc(O)cc(C)c2O1)CC/C=C(\C)C(=O)O`, the activity is -0.0782%.
